HT1080 IDH1KD tx: qHTS for induction of synthetic lethality in tumor cells producing 2HG: qHTS for the HT-1080-IDH1KD cell line. HT-1080 IDH1 knockdown viability, ATP luminescence, 48 h. Potency, µM (top dose mostly 46.1 µM), inactives show at the top dose activity, negative = toxicity, hits mostly cytotoxic. 360,000 compounds, 2% hits. AID 686971, 2013;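 note: 0% = DMSO wells and -100% = cell-free medium wells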
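Using the IDH1-knockdown HT-1080 line run in the same batch and compound series as the NT line, viability after 48 h at 37 °C was determined by CellTiter-Glo luminescence and expressed as % activity.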
HT1080-NT tox: qHTS for induction of synthetic lethality in tumor cells producing 2HG: qHTS for the HT-1080-NT fibrosarcoma cell line; HT-1080-NT fibrosarcoma viability, CellTiter-Glo ATP luminescence, 48 h; AID 686970, 2013; Potency, µM (series often up to 46.1 µM), for the others: top-dose activity, negative = less viability, actives largely listed as cytotoxic; 360,000 compounds, 1.6% hits;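 note: NT is the 2HG producing partner of a matched IDH1 knockdown line; 0% = DMSO-treated cells and -100% = media-only wells without cells; nearly all actives have a fitted effect of over 55% in size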
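Toxicity toward the 2HG-producing NT line was scored as %Activity, normalised to DMSO and no-cell wells, from CellTiter-Glo luminescence after 48 hours' treatment.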
TDP1 cell CPT: qHTS for Inhibitors of human tyrosyl-DNA phosphodiesterase 1 (TDP1): qHTS in cells in presence of CPT | AID 686979, 2013 | 420,000 compounds, 12% hits | chicken DT40 Tdp1-/-;hTDP1 cells + 20 nM CPT, ATP luminescence, 48 h | Potency, µM (top dose mostly 46.2 µM), for inactives: at the highest dose activity change, negative = growth inhibition, usual class: inhibitors; note: % is set by controls: 0 for no effect and ±100 for the full control effect; nearly all actives have a fitted effect of over 55% in size
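Chicken DT40 Tdp1-/- cells complemented with human TDP1, 400 cells/well, exposed to compounds plus 20 nM camptothecin for at least 48 h at 37 C; viability read as ATP content by CellTiter-Glo luminescence.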
TDP1 cell noCPT: qHTS for Inhibitors of human tyrosyl-DNA phosphodiesterase 1 (TDP1): qHTS in cells in absence of CPT; DT40 Tdp1-/- hTDP1 cells, no CPT, ATP luminescence, 48 h; Potency, µM (top dose mostly 46.2 µM), for the others: at the highest dose activity change, negative = growth inhibition, most hits filed as inhibitors; 420,000 compounds, 15% hits; note: % is set by controls: 0 for no effect and ±100 for the full control effect; nearly all actives have a fitted effect of over 55% in size
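Seeded 400 DT40-hTDP1 cells/well (vehicle DMSO, no 20 nM CPT); pinned compounds; ≥48 hr at 37 °C; CellTiter-Glo luminescence as viability measure.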
TGFb SMAD3 inh: qHTS for Inhibitors of TGF-b; Potency, µM (top dose mostly 46.1 µM), for inactives: at the top dose activity, negative = inhibition, most hits filed as inhibitors; 410,000 compounds, 1.2% hits; HepG2 CAGA-GFP TGF-b/SMAD3 reporter, GFP fluorescence, 18 h; TGF-beta stimulated, 500 pg/mL final; AID 588855, 2011; note: % is set by controls: 0 for no effect and ±100 for the full control effect; nearly all actives have a fitted effect of over 65% in size
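HEPG2 CAGA-GFP, 1000 cells/well; 2 h settle, 37 C; cpd via pin tool; TGF-b 500 pg/mL final; 18 h, 37 C; GFP imaging ex488/em500-530; %Activity normalised to -TGF-b and +DMSO controls; CRC fit, curve class.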
HepG2 tox: qHTS for Inhibitors of TGF-b: Cytotox Counterscreen; HepG2 CAGA-GFP viability, ATP luminescence, 18 h; Potency, µM (highest dose often 46.1 µM), inactives show at the highest dose activity change, negative = cytotoxicity, actives largely listed as cytotoxic; 410,000 compounds, 0.76% hits
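CellTiter-Glo luminescence gave cytotoxicity after 18 hours at 37 degrees C. The cells were HepG2 CAGA-GFP in 1% FBS DMEM, stimulated with 500 pg/mL TGF-beta after compound addition. %Activity was normalised to no-cell wells (complete cell-killing) and DMSO (no toxicity), and curves were fitted and classified.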
Numbers without * were called inactive; ? = inconclusive; / = no result shown; ! = not active in a repeat; [ ] = another dose, or the depositor's remark. The list is not random: actives were taken first. Their share in the collection is about 17%. Calls come from the whole dose curve; as a rule, active = well fitted curve in the direction sought with a large enough effect; inconclusive = small, poorly fitted or top-dose-only effect, or another doubt; inactive = no such curve, though single readings can be large; an effect the other way counts as inactive or inconclusive. Potency is the fitted concentration of half-maximal effect.

SMILES	HT1080 IDH1KD tx	HT1080-NT tox	TDP1 cell CPT	TDP1 cell noCPT	TGFb SMAD3 inh	HepG2 tox
COc1ccccc1C(=O)NNC(=O)c1ccc(NC(=O)CC(C)C)cc1	5%	1%	-4%	-3%	9%	16%
Cc1ccc2nc(-c3cccc(SC4CCCCC4)c3)c(NC3CCCCC3)n2c1	-1%	-1%	21µM*	16µM*	-13%	-18%
CCCCn1c(SCC(=O)N2CCOCC2)nc2ccccc2c1=O	-21%	-3%	-21%	-10%	3%	-4%
Fc1ccc(Nc2nc(NCc3ccccc3)nc3ccsc23)cc1	-25%	21µM*	8.2µM*	9.2µM*	?	13µM*
CC1=Nc2cc(C(=O)NCCCOC(C)C)ccc2Sc2ccccc21	8.2µM*	?	16µM*	21µM*	-16%	1%
CCN(Cc1ccccc1)C(=O)CN1C(=O)COc2ccc(S(=O)(=O)N(CC)CC)cc21	/	/	23µM*	?	-7%	3%
Oc1ccc(Cl)c2cccnc12	-25%	-7%	1.8µM*	1.8µM*	7.1µM*	10µM*
S=C(NC1CC1)NC1CCCc2ccccc21 (configuration not stated)	-9%	-6%	2%	-7%	-26%	-16%
Cc1nn(C(C)C(=O)N2CCN(c3ccc(Cl)cc3)CC2)c(=O)c2cc3occc3n12 (configuration not stated)	/	/	?	16µM*	?	-31%
O=C(NCCCN1CCCC1=O)C1CCC(CNS(=O)(=O)c2ccc(Cl)cc2)CC1 (configuration not stated)	2%	-5%	-12%	-6%	-1%	-7%
O=C(Nc1ccc([N+](=O)[O-])cc1)N1CCc2ccccc2C1	12µM*	-2%	-23%	?	-4%	-16%
CCOc1ccc(C(=O)c2cn(Cc3cccc(OC)c3)c3cc4c(cc3c2=O)OCO4)cc1	/	/	?	?	?	-21%
O=C(CCNc1cccc(F)c1)c1cc2ccccc2o1	-3%	7%	16µM*	15µM*	-19%	-3%
O=S(=O)(c1ccc2nc(Nc3cccc(F)c3)ccc2c1)N1CCCC1	/	/	23µM*	?	-25%	-26%
CC1CCN(C(=O)c2cccc(S(=O)(=O)N3CCN(c4ccccc4)CC3)c2)CC1	15%	7%	?	?	-4%	6%
C/C(=C\C(=O)c1ccccc1)Nc1ccc(N2CCOCC2)cc1	0%	5%	-21%	?	-6%	-1%
COc1ccc(NC(=O)c2ccco2)cc1NC(=O)c1ccccc1	1%	0%	-23%	?	8%	-6%
CCOc1nc(C#N)nc(N2CCOCC2)n1	/	/	?	11µM*	?	-11%
COC(=O)[C@]12CCCCC=C1N(Cc1ccc(Cl)cc1Cl)C(=O)[C@H](CC(=O)N1CCOCC1)C2	-7%	-15%	?	?	/	/
COC(=O)CSC1=C(C#N)C(c2ccc(C)o2)CC(=O)N1 (configuration not stated)	7.3µM*	?	15µM*	2.9µM*	-16%	-9%
CC1(C(=O)NS(=O)(=O)c2ccc(F)cc2F)CCN1C(=O)C1CCCCC1 (configuration not stated)	5%	21%	12%	-2%	-5%	-15%
CCc1cccc(C)c1NC(=O)c1ccc2c(c1)CCN2S(=O)(=O)c1ccc(Cl)cc1	/	/	?	9.2µM*	-7%	2%
O=C(CN1CCOCC1)N1c2ccccc2Sc2ccccc21	2%	-2%	-3%	15%	4%	0%
CCn1nc(-c2ccccc2)c(-c2ccccc2)c(C(=O)Nc2nc(C)c(C(=O)N(C)C)s2)c1=O	/	/	?	?	0%	-23%
Cc1cc(C)c2[nH]c(C(=O)Nc3ccc(F)cc3Br)cc2c1	-2%	0%	10%	-4%	-8%	-14%
SMILES	HT1080 IDH1KD tx	HT1080-NT tox	TDP1 cell CPT	TDP1 cell noCPT	TGFb SMAD3 inh	HepG2 tox
CC(=O)c1ccc(N2CCC(C)CC2)c(F)c1	3%	13%	-21%	-2%	-2%	-1%
Cc1ccc(-c2nnc(Nc3ccc(O)cc3)c3ccccc23)cc1S(=O)(=O)NC(C)(C)CO	/	/	16µM*	8.2µM*	?	-40%
COc1ccc(NC(=O)c2ccc(-c3ccc(-c4noc(C)n4)cc3C)cc2)cc1N1CCN(C)CC1	23µM*	8.2µM*	2.6µM*	2.1µM*	18µM*	11µM*!
CC(NC(=S)Nc1cccc(C(F)(F)F)c1)C(C)(C)C (configuration not stated)	?	?	?	16µM*	?	-37%
C/C(=N\NC(=O)Cc1ccc(Cl)cc1)c1ccccc1O	5.2µM*	?	?	0.16µM*	?	-39%
CCCN1C(=O)C(O)(CC(=O)c2ccc(C(C)C)cc2)c2ccccc21 (configuration not stated)	/	/	?	?	/	-26%
O=C(CSc1nc2nccnc2c(=O)n1CCc1c[nH]c2ccccc12)Nc1ccccc1	/	/	21µM*	15µM*	-25%	3%
CCOC1=C2CN(S(=O)(=O)c3ccc(C)cc3)[C@H](c3ccc(CC)cc3)C[C@@H]2N(S(=O)(=O)c2ccc(C)cc2)[C@H](c2ccccc2)C1	4%	5%	?	?	-6%	-23%
COc1ccc(C(=O)NNC(=S)NC(=O)/C=C/c2cccs2)cc1	?	-9%	?	?	3%	-3%
Cc1nn(-c2ccccc2)cc1/C=N/O	6%	7%	-12%	-3%	0%	-22%
CC(=O)N1CCC[C@@]2(CCN(c3ncccn3)C2)C1	/	/	4%	-4%	/	/
CN(C)S(=O)(=O)n1cc(/C=C(\NC(=O)c2ccccc2Cl)C(=O)NCCCn2ccnc2)c2ccccc21	-30%	-29%	18µM*	29µM*	-22%	7%
